Rows were chosen to be rich in hits. Some 2.4% of all compounds tested hit in one or more screens of this group.
STAT3 SMM: STAT3 binders, primary screen, biochemical, small molecule microarray, single point, set 2; 17,000 tested, 0.2% active; Signal transducer and activator of transcription 3 (Homo sapiens), P40763; His-STAT3 binding, anti-His fluorescence; calls only;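 active means compounds whose four printed spots each show fluorescence over background unusually high for their array block, chance value under 7%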
NFkB SMM: binders of NF-kB p50 subunit, primary screen, biochemical, small molecule microarray, anti-His fluorescence. Nuclear factor NF-kappa-B p105 subunit (Homo sapiens), P19838. anti-His fluorescence binding. calls only. 17,000 tested, 1.3% active;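 active means spot fluorescence over background significantly raised, with a chance value under 7% in all four replicate spots of the compound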;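 further: probe protein is his-tagged human p50 processed subunit at 1 µg/ml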
Target sequence (P19838 1-433 limits assumed): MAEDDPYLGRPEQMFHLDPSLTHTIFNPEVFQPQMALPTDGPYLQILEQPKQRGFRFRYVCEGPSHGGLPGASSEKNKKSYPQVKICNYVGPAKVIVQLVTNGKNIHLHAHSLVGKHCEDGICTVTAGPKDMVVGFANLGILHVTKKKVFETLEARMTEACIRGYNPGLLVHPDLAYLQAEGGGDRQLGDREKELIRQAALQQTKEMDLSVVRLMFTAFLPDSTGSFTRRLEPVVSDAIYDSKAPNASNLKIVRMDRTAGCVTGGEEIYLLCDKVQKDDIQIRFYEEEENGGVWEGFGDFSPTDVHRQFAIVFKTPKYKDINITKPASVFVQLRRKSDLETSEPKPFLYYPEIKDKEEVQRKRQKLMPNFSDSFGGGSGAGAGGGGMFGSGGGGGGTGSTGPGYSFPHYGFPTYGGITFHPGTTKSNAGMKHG
p53 mut binder: binders of human mutant p53, primary screen, biochemical, small molecule microarray, anti-GST fluorescence; mutant tumor protein p53 (GST-tagged), Homo sapiens; small molecule microarray binding; calls only; 17,000 tested, 0.4% active;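 active means compounds whose four printed spots each glow above background more than chance allows, each with a p-value under 7%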
c-Myc SMM: binders of human c-Myc, primary screen, biochemical, small molecule microarray, anti-His fluorescence; calls only; 17,000 tested, 1.5% active; Myc proto-oncogene protein (Homo sapiens), P01106; His-c-Myc binding;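 active means spot fluorescence over background with P-value below 7% in all four replicate spots, showing protein binding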
Of the large screens only hits and unclear results are named; the others gave an inactive call.

Cc1ccc(S(=O)(=O)N[C@H](C(=O)NCCn2cc(CN3C(=O)COC[C@H]3c3ccccc3)nn2)C(C)C)cc1	p53 mut binder active
C[C@@H]1CCCCO[C@H](CN(C)CC2CCCCC2)[C@H](C)CN([C@@H](C)CO)C(=O)c2cc(NC(=O)NC3CCCCC3)ccc2O1	NFkB SMM active
C[C@@H]1O[C@@H](O[C@H]2[C@H](O[C@H]3CC[C@@]4(C)C(CC[C@]5(C)C4CC=C4C6CC(C)(C)CC[C@]6(C(=O)O)CC[C@]45C)[C@]3(C)CO)OC[C@H](O)[C@@H]2O)[C@H](O)[C@H](O)[C@H]1O (some centres undefined)	NFkB SMM active
COc1ccc(C#Cc2ccc3c(c2)[C@]2(C(=O)N3)[C@H](c3ccc(O)cc3)N3[C@H](c4ccccc4)[C@H](c4ccccc4)OC(=O)[C@H]3[C@@H]2C(=O)N2CCCCCCC2)cc1	STAT3 SMM active, p53 mut binder active
S=C(NCC1CCCO1)Nc1cnn(Cc2ccc(Cl)cc2)c1 (centres undefined)	c-Myc SMM active
N#Cc1c(-c2ccccc2)nc(SCCN2C(=O)c3ccccc3C2=O)[nH]c1=O	none
c1ccc2c(c1)OCC(c1nn3c(Cn4cnc5ccccc54)nnc3s1)O2 (centres undefined)	none
COc1ccc(OC)c(NC(=O)CSc2nnc(-c3ccccc3)n2-c2ccccc2)c1	none
C/C(=C\C=C\[C@@H](C)[C@H]1CC[C@@]2(C)[C@@H]3CCC4C(C)(C)[C@@H](O[C@@H]5O[C@H](CO)[C@@H](O[C@@H]6O[C@@H](C)[C@H](O)[C@@H](O)[C@H]6O)[C@H](O)[C@H]5O[C@@H]5O[C@H](CO[C@@H]6O[C@H](CO)[C@@H](O)[C@H](O)[C@H]6O)[C@@H](O)[C@H](O)[C@H]5O[C@@H]5O[C@@H](C)[C@H](O)[C@@H](O)[C@H]5O)CC[C@@]45C[C@@]35CC[C@]12C)C(=O)N[C@@H]1C(=O)O[C@H](C)[C@@H]1C (some centres undefined)	none
C[C@@H]1CCCCO[C@H](CN(C)C(=O)C2CCCCC2)[C@H](C)CN([C@@H](C)CO)C(=O)c2cc(NS(=O)(=O)c3cccs3)ccc2O1	STAT3 SMM active
CCn1ncc(Cl)c1C(=O)NCc1ccco1	none
C[C@@H]1O[C@@H](O[C@H]2CC[C@@]3(C)C(CC[C@]4(C)C3CC=C3C5CC(C)(C)CC[C@]5(C(=O)O[C@@H]5O[C@H](CO)[C@@H](O)[C@H](O)[C@H]5O)CC[C@]34C(=O)O)C2(C)C)[C@H](O)[C@H](O)[C@H]1O (some centres undefined)	none
O=C(CSc1ccccc1)Nc1ccc(C(=O)Nc2ccc(Br)cc2C(=O)O)cc1	none
C=C1C[C@@]23CCC4[C@](C)(C(=O)O)CCC[C@@]4(C)[C@]2(O)CCC1C3 (some centres undefined)	none
CCCN(C)C[C@H]1OCCCC[C@@H](C)Oc2ccc(NS(=O)(=O)c3ccc(OC)cc3)cc2C(=O)N([C@H](C)CO)C[C@H]1C	p53 mut binder active
O=C1c2cccc3cccc(c23)C(=O)N1CCCSc1ncn[nH]1	c-Myc SMM active
C[C@@H]1O[C@@H](O[C@@H]2[C@@H](O)[C@H](O[C@@H]3[C@@H](O)[C@H](C)O[C@@H](O[C@H]4[C@H](O[C@H]5CC[C@@]6(C)C(CC[C@]7(C)C6CC=C6[C@@H]8CC(C)(C)CC[C@]8(C(=O)O)CC[C@]67C)[C@]5(C)CO)OC[C@H](O)[C@@H]4O)[C@@H]3O)O[C@H](CO)[C@H]2O[C@@H]2O[C@H](CO)[C@@H](O[C@@H]3OC[C@@H](O)[C@H](O)[C@H]3O)[C@H](O)[C@H]2O)[C@H](O)[C@H](O)[C@H]1O (some centres undefined)	NFkB SMM active
C=CCNC(=O)[C@@H]1[C@H]2C(=O)O[C@H](c3ccccc3)[C@H](c3ccccc3)N2[C@H](c2ccccc2OCCO)[C@@]12C(=O)Nc1ccc(C#Cc3ccc(OC)cc3)cc12	NFkB SMM active
O=C(CSc1ncccc1C(=O)O)Nc1ccc(Oc2ccccc2)cc1	none
COc1ccc(C#Cc2ccc3c(c2)[C@]2(C(=O)N3)[C@H](C(=O)Nc3nc4ccccc4s3)[C@H]3C(=O)O[C@H](c4ccccc4)[C@H](c4ccccc4)N3[C@@H]2c2ccc(OCCO)cc2)cc1	none
C=CCNC(=O)[C@H]1[C@@H]2C(=O)O[C@@H](c3ccccc3)[C@@H](c3ccccc3)N2[C@@H](c2ccccc2OCCO)[C@]12C(=O)Nc1ccc(C#Cc3ccc(OC)cc3)cc12	none
C[C@H](CO)N1C[C@H](C)[C@H](CN(C)C(=O)C2CCCCC2)OCCCC[C@H](C)Oc2ccc(NS(=O)(=O)c3ccccc3)cc2C1=O	STAT3 SMM active
C[C@@H]1CCCCO[C@@H](CN(C)C(=O)C2CCCCC2)[C@@H](C)CN([C@H](C)CO)C(=O)c2cc(NS(=O)(=O)c3cccs3)ccc2O1	NFkB SMM active, c-Myc SMM active
COC(=O)C(CC#Cc1ccc2c(c1)[C@]1(C(=O)N2)[C@H](C(N)=O)[C@H]2C(=O)O[C@H](c3ccccc3)[C@H](c3ccccc3)N2[C@@H]1c1ccccc1OCCO)C(=O)OC	p53 mut binder active
C[C@H]1CCCCO[C@H](CN(C)C(=O)C2CCCCC2)[C@@H](C)CN([C@@H](C)CO)C(=O)c2cc(NS(=O)(=O)c3ccccc3)ccc2O1	NFkB SMM active, c-Myc SMM active
Cc1nn(CC(=O)Nc2ccc3c(c2)nc(CN2CCCC2)n3C)c(=O)c2ccccc12	p53 mut binder active, c-Myc SMM active
COC(=O)C(CC#Cc1ccc2c(c1)[C@]1(C(=O)N2)[C@H](C(N)=O)[C@H]2C(=O)O[C@H](c3ccccc3)[C@H](c3ccccc3)N2[C@@H]1c1ccc(OCCO)cc1)C(=O)OC	none
CCOC(=O)c1c(NC(=S)NC(=O)c2ccc(OC)c([N+](=O)[O-])c2)sc2c1CCC2	c-Myc SMM active
COc1c(C(=O)O)ccc2c1CCC(C)(C)O2	none
Cc1ccc(C(=O)CC(C(=O)O)n2ccc(C)n2)cc1 (centres undefined)	NFkB SMM active, c-Myc SMM active
C[C@@H]1O[C@@H](O[C@H]2[C@H](O[C@H]3[C@H](O[C@H]4CC[C@@]5(C)C(CC[C@]6(C)C5CC=C5[C@@H]7CC(C)(C)C[C@@H](O)[C@]7(C)CC[C@]56C)[C@@]4(C)CO)O[C@H](C(=O)O)[C@@H](O)[C@@H]3O)OC[C@H](O)[C@@H]2O)[C@H](O)[C@H](O)[C@H]1O (some centres undefined)	p53 mut binder active, c-Myc SMM active
C/C=C(\C)C(=O)OC(C)(C)C1Cc2cc3ccc(=O)oc3cc2O1 (centres undefined)	p53 mut binder active
C[C@@H]1O[C@@H](O[C@H]2[C@H](O[C@H]3[C@H](O)[C@@H](C(=O)O)O[C@@H](O[C@H]4CC[C@@]5(C)C(CC[C@]6(C)C5CC[C@]57OC[C@@]8(CCC(C)(C)CC85)[C@H](O)C[C@]76C)C4(C)C)[C@@H]3O[C@@H]3O[C@H](CO)[C@@H](O[C@@H]4OC[C@@H](O)[C@H](O)[C@H]4O)[C@H](O)[C@H]3O)O[C@H](CO)[C@H](O)[C@@H]2O)[C@H](O)[C@H](O)[C@H]1O (some centres undefined)	NFkB SMM active, c-Myc SMM active
O=C(Cn1nnc2sc3c(c2c1=O)CCCC3)NCc1ccco1	c-Myc SMM active
O=C1O[C@H](c2ccccc2)[C@H](c2ccccc2)N2[C@H]1[C@@H](C(=O)N1CCN(c3ncccn3)CC1)[C@]1(C(=O)Nc3ccc(C#CC4=CCCCC4)cc31)[C@H]2c1ccc(OCCO)cc1	none
CCOc1ccc(NC(=O)C(C)Sc2ncnc3sc(-c4ccccc4)cc23)cc1 (centres undefined)	c-Myc SMM active
CC1(C)CC[C@]2(C(=O)O)CC[C@]3(C)C(=CCC4[C@@]5(C)CC[C@H](O[C@@H]6O[C@H](CO)[C@@H](O)[C@H](O)[C@H]6O)[C@@](C)(CO)C5CC[C@]43C)[C@@H]2C1 (some centres undefined)	none
O=C(N[C@@H](Cc1ccccc1)Cn1cc(CN2C(=O)COC[C@H]2c2ccccc2)nn1)c1ccccc1	p53 mut binder active
C[C@H]1CCCCO[C@H](CN(C)C(=O)CCC(F)(F)F)[C@@H](C)CN([C@@H](C)CO)C(=O)c2cc(NC(=O)CCC(F)(F)F)ccc2O1	none
C[C@H](CO)N1C[C@H](C)[C@@H](CN(C)CC2CC2)OCCCC[C@H](C)Oc2ccc(NC(=O)NC3CCCCC3)cc2C1=O	none

From PubChem
